# A number with no mark means an inactive call. Inconclusive results are not listed. Entries that show only a call come without a potency. Calls of active or inactive are those of the source. Calls follow the shape of the dose curve; as a rule, active = well fitted curve in the direction sought with a large enough effect in the repeat runs; inconclusive = weak or mixed curves; inactive = no such curve, though single readings can be large; an effect the other way counts as inactive or inconclusive.
# How the values were obtained:
# [1] = Human pregnane X receptor (PXR) small molecule agonists, qHTS cell viability counter screen (AID 1346977); also: nearly all actives have a fitted effect of over 50% in size
# Procedure, shortened: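 Cytotoxicity counter screen run in the same wells as the PXR luciferase assay, using PXR-Luc HepG2 cells in charcoal-stripped serum medium. Viability: CellTiter-Fluor fluorescence after 24hr compound treatment.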
# [2] = Caspase-3/7 induction in HepG2 cells by small molecules, qHTS assay (AID 1346978); also: nearly all actives have a fitted effect of over 15% in size
# Procedure, shortened: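 Wild-type HepG2 cells, 2,000/well, settled 5 hr at 37 C and 5% CO2, then compound-treated for 17 hr; caspase-3/7 activity read by luminescent Caspase-Glo 3/7 after 30 min at room temperature.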
# [3] = Caspase-3/7 induction in CHO-K1 cells by small molecules, qHTS cell viability counter screen (AID 1346979); also: nearly all actives have a fitted effect of over 35% in size; also: potency is read from the fitted curve at half-maximal effect
# Procedure, shortened: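 Cytotoxicity counter screen run in parallel with the caspase-3/7 assay: CHO-K1 cells, 16hr compound treatment at 37C, then CellTiter-Fluor for 1hr before fluorescence reading.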
# [4] = Caspase-3/7 induction in CHO-K1 cells by small molecules, qHTS assay (AID 1346980); also: nearly all actives have a fitted effect of over 15% in size
# Procedure, shortened: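 Wild-type CHO-K1 cells exposed to compounds for 17hr at 37 C, 5% CO2. Caspase-3/7 activity then measured by Caspase-Glo 3/7 luminescence after 30min at room temperature.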
# [5] = Caspase-3/7 induction in HepG2 cells by small molecules, qHTS cell viability counter screen (AID 1346981); also: series mostly up to about 92 µM; nearly all actives have a fitted effect of over 30% in size
# Procedure, shortened: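 Steps: seed 2,000 HepG2 cells per well; incubate 5 hr at 37 C; pin-add compounds in DMSO; incubate 16 hr; add CellTiter-Fluor; after 1 hr at 37 C and 5% CO2, read fluorescence.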
# [6] = target: Nuclear receptor subfamily 1 group I member 2 (Homo sapiens) (UniProt O75469); test: Human pregnane X receptor (PXR) small molecule agonists, qHTS assay (AID 1346982); also: nearly all actives have a fitted effect of over 35% in size; also: potency is read from the fitted curve at half-maximal effect
# Sequence of Nuclear receptor subfamily 1 group I member 2 (Homo sapiens) (O75469 whole entry, looked up): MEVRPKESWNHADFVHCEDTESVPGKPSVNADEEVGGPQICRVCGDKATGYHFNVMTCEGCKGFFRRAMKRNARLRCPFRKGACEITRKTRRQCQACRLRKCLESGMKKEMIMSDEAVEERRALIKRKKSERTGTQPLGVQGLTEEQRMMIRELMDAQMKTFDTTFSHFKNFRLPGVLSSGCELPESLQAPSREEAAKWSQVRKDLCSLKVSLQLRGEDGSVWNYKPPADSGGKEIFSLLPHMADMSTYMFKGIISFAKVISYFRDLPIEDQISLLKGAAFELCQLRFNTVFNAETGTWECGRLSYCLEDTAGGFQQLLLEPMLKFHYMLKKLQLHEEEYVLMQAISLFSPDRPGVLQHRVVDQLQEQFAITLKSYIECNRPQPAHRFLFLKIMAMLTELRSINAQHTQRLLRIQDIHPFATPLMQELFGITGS
# Procedure, shortened: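 Agonist mode qHTS: PXR-Luc HepG2 cells plated 5 hr before DMSO-dissolved compounds were pinned in, cultured 24 hr at 37 C, 5% CO2; ONE-Glo luminescence readout.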
# [7] = target: Cytochrome P450 2C19 (Homo sapiens) (UniProt P33261); test: Cytochrome P450 Family 2 Subfamily C Member 19 (CYP2C19) small molecule antagonists: luciferase reporter qHTS assay (AID 1671197); also: nearly all actives have a fitted effect of over 65% in size; also: potency is read from the fitted curve at half-maximal effect
# Sequence of Cytochrome P450 2C19 (Homo sapiens) (P33261 whole entry, looked up): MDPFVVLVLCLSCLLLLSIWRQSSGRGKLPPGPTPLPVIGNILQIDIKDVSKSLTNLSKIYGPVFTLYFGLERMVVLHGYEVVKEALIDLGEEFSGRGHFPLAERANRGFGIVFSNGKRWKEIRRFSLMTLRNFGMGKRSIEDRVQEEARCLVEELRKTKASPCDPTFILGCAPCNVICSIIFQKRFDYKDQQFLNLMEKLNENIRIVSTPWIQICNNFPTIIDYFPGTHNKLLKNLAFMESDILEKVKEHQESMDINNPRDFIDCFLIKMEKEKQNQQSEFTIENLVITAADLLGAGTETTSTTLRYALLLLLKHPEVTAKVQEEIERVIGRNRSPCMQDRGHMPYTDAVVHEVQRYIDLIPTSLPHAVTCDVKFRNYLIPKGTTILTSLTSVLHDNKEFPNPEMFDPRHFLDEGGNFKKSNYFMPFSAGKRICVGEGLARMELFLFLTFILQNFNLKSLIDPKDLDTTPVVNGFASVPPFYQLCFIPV
# Procedure, shortened: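 Inhibition of CYP2C19 was scored from loss of luminescence in a P450-Glo proluciferin substrate assay, NADPH-started and run 1 h at 37C, with ketoconazole as positive control.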
# [8] = target: Cytochrome P450 2C9 (Homo sapiens) (UniProt P11712); test: Cytochrome P450 Family 2 Subfamily C Member 9 (CYP2C9) small molecule antagonists: luciferase reporter qHTS assay (AID 1671198); also: nearly all actives have a fitted effect of over 50% in size; also: potency is read from the fitted curve at half-maximal effect
# Sequence of Cytochrome P450 2C9 (Homo sapiens) (P11712 whole entry, looked up): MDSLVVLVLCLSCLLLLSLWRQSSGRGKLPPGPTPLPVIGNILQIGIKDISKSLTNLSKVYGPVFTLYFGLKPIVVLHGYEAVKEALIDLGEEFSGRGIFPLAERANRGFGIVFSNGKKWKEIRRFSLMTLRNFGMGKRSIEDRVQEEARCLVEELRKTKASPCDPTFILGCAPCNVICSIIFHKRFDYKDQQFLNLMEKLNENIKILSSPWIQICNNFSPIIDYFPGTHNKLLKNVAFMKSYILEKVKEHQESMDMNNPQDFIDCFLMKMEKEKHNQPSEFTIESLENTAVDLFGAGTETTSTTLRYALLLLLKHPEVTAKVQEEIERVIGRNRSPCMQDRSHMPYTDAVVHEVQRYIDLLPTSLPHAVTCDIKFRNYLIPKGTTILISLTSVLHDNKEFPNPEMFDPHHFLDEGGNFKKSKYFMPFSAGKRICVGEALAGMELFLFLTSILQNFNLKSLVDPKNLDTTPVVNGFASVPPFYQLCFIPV
# Procedure, shortened: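 P450-Glo proluciferin substrate with CYP2C9 enzyme; 10 min RT preincubation, then NADPH regeneration 1 h at 37C; luciferin detection reagent 20 min RT, luminescence in relative luminescence units.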
# [9] = target: Voltage-gated inwardly rectifying potassium channel KCNH2 (Homo sapiens) (UniProt Q12809); test: Human Ether-a-go-go-Related Gene (hERG) channel small molecule antagonists: fluorescence cell-based qHTS assay (AID 1671200); also: nearly all actives have a fitted effect of over 50% in size; also: potency is read from the fitted curve at half-maximal effect
# Sequence of Voltage-gated inwardly rectifying potassium channel KCNH2 (Homo sapiens) (Q12809 whole entry, looked up): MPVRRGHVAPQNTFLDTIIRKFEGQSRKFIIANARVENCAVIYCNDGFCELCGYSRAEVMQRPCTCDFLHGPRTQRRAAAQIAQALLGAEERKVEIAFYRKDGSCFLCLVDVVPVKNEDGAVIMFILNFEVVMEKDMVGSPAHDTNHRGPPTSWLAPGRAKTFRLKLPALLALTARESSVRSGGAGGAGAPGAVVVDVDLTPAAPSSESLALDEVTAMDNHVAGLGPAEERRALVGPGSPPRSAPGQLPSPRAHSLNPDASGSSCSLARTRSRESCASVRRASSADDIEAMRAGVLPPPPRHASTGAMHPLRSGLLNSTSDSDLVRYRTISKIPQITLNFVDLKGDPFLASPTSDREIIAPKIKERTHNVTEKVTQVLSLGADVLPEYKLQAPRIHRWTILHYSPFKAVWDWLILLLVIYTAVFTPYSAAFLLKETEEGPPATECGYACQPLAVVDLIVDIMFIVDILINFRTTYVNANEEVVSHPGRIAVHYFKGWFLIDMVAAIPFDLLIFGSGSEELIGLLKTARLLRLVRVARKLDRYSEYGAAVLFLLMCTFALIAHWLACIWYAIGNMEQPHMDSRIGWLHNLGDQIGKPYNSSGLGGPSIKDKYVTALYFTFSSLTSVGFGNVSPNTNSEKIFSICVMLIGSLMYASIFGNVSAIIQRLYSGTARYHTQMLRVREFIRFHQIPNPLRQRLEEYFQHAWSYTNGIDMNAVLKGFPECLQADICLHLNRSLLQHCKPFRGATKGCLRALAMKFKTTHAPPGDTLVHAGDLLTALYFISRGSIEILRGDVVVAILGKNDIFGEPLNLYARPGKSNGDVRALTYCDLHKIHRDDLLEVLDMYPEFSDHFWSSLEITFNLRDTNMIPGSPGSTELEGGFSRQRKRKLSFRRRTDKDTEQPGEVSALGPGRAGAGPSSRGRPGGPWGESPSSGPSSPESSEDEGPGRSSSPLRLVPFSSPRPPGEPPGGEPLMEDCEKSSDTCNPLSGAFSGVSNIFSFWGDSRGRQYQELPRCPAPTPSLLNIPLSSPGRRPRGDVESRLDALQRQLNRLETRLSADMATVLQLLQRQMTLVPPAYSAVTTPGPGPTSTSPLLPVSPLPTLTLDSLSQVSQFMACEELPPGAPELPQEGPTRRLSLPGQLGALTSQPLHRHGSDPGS
# Procedure, shortened: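 Fluorescence at 540 nm emission (480 nm excitation) was recorded kinetically for 2 min at 1-second intervals once the thallium-containing stimulus reached cells previously loaded with FluxOR II dye.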
# [10] = target: Cytochrome P450 3A4 (Homo sapiens) (UniProt P08684); test: Cytochrome P450 Family 3 Subfamily A Member 4 (CYP3A4) small molecule antagonists: luciferase reporter qHTS assay (AID 1671201); also: nearly all actives have a fitted effect of over 50% in size; also: potency is read from the fitted curve at half-maximal effect
# Sequence of Cytochrome P450 3A4 (Homo sapiens) (P08684 whole entry, looked up): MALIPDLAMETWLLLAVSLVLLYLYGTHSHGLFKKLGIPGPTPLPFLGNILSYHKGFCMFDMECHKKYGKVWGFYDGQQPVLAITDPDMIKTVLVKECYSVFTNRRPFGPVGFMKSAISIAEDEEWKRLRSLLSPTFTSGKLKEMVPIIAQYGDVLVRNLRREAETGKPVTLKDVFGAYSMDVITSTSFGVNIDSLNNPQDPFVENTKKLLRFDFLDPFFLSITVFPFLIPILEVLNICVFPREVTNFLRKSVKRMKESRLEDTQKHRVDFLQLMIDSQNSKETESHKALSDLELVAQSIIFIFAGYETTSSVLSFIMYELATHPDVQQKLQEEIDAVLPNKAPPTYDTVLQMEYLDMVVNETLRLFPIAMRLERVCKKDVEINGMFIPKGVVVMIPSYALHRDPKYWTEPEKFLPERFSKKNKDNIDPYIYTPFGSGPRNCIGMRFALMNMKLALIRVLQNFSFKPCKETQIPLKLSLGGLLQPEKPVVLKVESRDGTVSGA
# Procedure, shortened: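 qHTS, 1536-well. CYP3A4 + proluciferin substrate, cpd 10 min RT → NADPH regen 1 h RT → detection reagent 20 min → luminescence (RLU). Ketoconazole positive control.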
# [11] = target: Cytochrome P450 2D6 (Homo sapiens) (UniProt P10635); test: Cytochrome P450 Family 2 Subfamily D Member 6 (CYP2D6) small molecule antagonists: luciferase reporter qHTS assay (AID 1671196); also: nearly all actives have a fitted effect of over 50% in size; also: potency is read from the fitted curve at half-maximal effect
# Sequence of Cytochrome P450 2D6 (Homo sapiens) (P10635 whole entry, looked up): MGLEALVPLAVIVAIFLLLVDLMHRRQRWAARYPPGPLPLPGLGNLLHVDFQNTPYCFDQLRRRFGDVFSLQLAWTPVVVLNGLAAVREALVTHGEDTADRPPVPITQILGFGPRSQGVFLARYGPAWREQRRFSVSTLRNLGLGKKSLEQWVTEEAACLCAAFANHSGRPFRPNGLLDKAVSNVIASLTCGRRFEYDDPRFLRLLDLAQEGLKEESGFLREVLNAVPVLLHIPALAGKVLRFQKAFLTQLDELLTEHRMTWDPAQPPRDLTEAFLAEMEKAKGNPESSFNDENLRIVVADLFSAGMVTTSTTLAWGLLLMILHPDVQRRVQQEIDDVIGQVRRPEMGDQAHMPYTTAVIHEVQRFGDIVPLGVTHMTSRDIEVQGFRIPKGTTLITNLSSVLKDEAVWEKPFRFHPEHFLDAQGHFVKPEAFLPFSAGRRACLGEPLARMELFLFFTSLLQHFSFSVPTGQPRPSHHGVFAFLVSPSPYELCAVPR
# Procedure, shortened: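 P450-Glo format: CYP2D6 converts a proluciferin substrate to luciferin in an NADPH-driven reaction lasting 1 h at room temperature. Light output, proportional to CYP2D6 activity, reflects interference by test chemicals.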
# [12] = target: Cytochrome P450 1A2 (Homo sapiens) (UniProt P05177); test: Cytochrome P450 Family 1 Subfamily A Member 2 (CYP1A2) small molecule antagonists: luciferase reporter qHTS assay (AID 1671199); also: nearly all actives have a fitted effect of over 50% in size; also: potency is read from the fitted curve at half-maximal effect
# Sequence of Cytochrome P450 1A2 (Homo sapiens) (P05177 whole entry, looked up): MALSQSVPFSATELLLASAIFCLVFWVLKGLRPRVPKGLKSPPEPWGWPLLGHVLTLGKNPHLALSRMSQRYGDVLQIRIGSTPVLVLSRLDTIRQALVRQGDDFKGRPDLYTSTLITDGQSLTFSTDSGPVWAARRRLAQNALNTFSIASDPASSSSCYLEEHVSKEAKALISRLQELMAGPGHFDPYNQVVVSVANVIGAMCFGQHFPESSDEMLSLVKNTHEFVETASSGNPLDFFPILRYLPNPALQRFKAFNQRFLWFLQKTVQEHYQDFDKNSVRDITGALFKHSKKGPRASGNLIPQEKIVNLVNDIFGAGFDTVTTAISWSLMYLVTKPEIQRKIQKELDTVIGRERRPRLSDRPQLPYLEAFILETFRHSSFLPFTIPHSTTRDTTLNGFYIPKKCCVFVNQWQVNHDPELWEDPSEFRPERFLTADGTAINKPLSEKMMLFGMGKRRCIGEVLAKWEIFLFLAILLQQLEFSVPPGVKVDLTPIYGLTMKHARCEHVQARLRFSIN
# Procedure, shortened: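 Inhibition of CYP1A2 conversion of proluciferin to luciferin, detected by luminescence. Reaction run 1 h at room temperature with NADPH regeneration after brief compound preincubation.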
# [13] = target: Nuclear receptor subfamily 1 group I member 2 (Rattus norvegicus) (UniProt Q9R1A7); test: Rat pregnane X receptor (rPXR) activation by small molecules, qHTS assay (AID 1346983); details: rPXR luciferase reporter cells, One-Glo luminescence, 24 h; max activation: stronger effect = higher value; also: nearly all actives have a fitted effect of over 20% in size; also: potency is read from the fitted curve at half-maximal effect
# Sequence of Nuclear receptor subfamily 1 group I member 2 (Rattus norvegicus) (Q9R1A7 whole entry, looked up): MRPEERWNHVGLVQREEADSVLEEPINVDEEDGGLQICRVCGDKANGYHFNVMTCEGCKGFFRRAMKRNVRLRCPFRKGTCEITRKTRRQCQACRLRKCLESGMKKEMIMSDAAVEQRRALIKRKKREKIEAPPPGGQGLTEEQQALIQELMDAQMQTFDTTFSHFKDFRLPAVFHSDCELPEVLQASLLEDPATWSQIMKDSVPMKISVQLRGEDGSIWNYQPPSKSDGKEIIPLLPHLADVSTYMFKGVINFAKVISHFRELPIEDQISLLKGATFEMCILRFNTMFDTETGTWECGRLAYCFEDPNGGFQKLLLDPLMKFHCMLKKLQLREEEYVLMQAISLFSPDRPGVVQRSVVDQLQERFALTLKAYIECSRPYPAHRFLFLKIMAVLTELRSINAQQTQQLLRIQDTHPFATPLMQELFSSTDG
# Procedure, shortened: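 Cell-based rPXR activation assay: rPXR cells, 2,000 per well, rested 5hr at 37 C, then exposed to compounds in DMSO for 24 hr at 37 C. Luciferase activity read by One-Glo luminescence after 30 min at room temperature.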
# [14] = target: Nuclear receptor subfamily 1 group I member 2 (Homo sapiens) (UniProt O75469); test: Human pregnane X receptor (PXR) activation by small molecules, qHTS assay (AID 1346985); also: nearly all actives have a fitted effect of over 40% in size
# Procedure, shortened: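 DPX-2 cells (HepG2 co-transfected with a PXR response element and a CYP3A4-promoter luciferase construct) were seeded at 2,000 per well, rested 5 hr at 37C, then exposed to DMSO-dissolved compounds for 24 hr. Activation was read as luciferase luminescence.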
Structure (SMILES),Potency [1],Potency [2],Potency [3],Potency [4],Potency [5],Potency [6],Potency [7],Potency [8],Potency [9],Potency [10],Potency [11],Potency [12],max activation [13] [%],Potency [14],Potency [13],caspase activation [2],caspase-3/7 activation [4],activation [6]
CC(C)(O)C(=O)O,inactive,inactive,inactive,inactive,inactive,inactive,inactive,inactive,inactive,inactive,,,,,,,,
CC1(C)C(=O)NC(=O)N1CO,inactive,inactive,inactive,inactive,inactive,inactive,inactive,inactive,inactive,inactive,inactive,inactive,,,,,,
Cc1nc2sccn2c(=O)c1CCN1CCC(=C(c2ccc(F)cc2)c2ccc(F)cc2)CC1,,inactive,,inactive,inactive,inactive,,,0.213 µM (active),,15.5 µM (active),inactive,,,,,,
CCC(=O)O[C@]1(C(=O)COC)[C@@H](C)C[C@H]2[C@@H]3CCC4=CC(=O)C=C[C@]4(C)C3(F)[C@@H](O)C[C@@]21C (stereo partly specified),inactive,inactive,inactive,inactive,,16.8 µM (active),inactive,,inactive,,15.5 µM (active),inactive,,,,,,
COC(=O)Cc1cccc2ccccc12,inactive,inactive,inactive,inactive,,inactive,79.6 µM (active),inactive,inactive,,,20 µM (active),,,,,,
FC1(F)C(F)(F)C(F)(F)C2(F)C(F)(C1(F)F)C(F)(F)C(F)(F)C1(F)C(F)(F)C(F)(F)C(F)(F)C(F)(F)C12F (stereo unspecified),inactive,inactive,,inactive,inactive,inactive,inactive,inactive,inactive,inactive,inactive,inactive,,,,,,
N#CCCCC(C#N)CCC#N (stereo unspecified),,inactive,inactive,inactive,inactive,inactive,inactive,39.9 µM (active),inactive,,inactive,inactive,,,,,,
CCCCCCCCS,inactive,,inactive,inactive,inactive,inactive,inactive,inactive,inactive,inactive,inactive,inactive,,,,,,
CS(C)=O,inactive,inactive,inactive,inactive,inactive,inactive,inactive,,inactive,inactive,inactive,inactive,,,,,,
Nc1ccc(F)cc1F,inactive,,inactive,,inactive,inactive,inactive,inactive,inactive,inactive,inactive,inactive,,,,,,
O=C1c2ccccc2C(=O)c2c1ccc(O)c2O,,,23.7 µM (active),inactive,,inactive,inactive,,inactive,inactive,,25.7 µM (active),0.447,inactive,,,,
CCCc1nc(C)c2c(=O)[nH]c(-c3cc(S(=O)(=O)N4CCN(CC)CC4)ccc3OCC)nn12,inactive,inactive,inactive,inactive,,,inactive,,inactive,,inactive,inactive,,,3.55 µM (active),,,
CC(CC(C#N)(c1ccccc1)C(C)C)N(C)C (stereo unspecified),inactive,inactive,,inactive,inactive,inactive,inactive,inactive,inactive,6.92 µM (active),15.5 µM (active),inactive,,,,,,
CC1=CC(=C(c2ccc(N)cc2)c2ccc(N)cc2)C=CC1=N,,,,,,,,,,2.86 µM (active),,,-21.7,inactive,,0.381% [at 8.39 µM],1.62% [at 8.39 µM],-7.87% [at 8.39 µM]
CNc1ccccc1,inactive,inactive,inactive,inactive,inactive,inactive,31.7 µM (active),,,,inactive,inactive,,,,,,
CCCCCCCCCCCC(=O)OCC,inactive,,inactive,inactive,inactive,inactive,inactive,,inactive,inactive,inactive,inactive,,,,,,
CC(=O)CC/C=C(\C)CC/C=C(\C)CC/C=C(\C)CCC=C(C)C,inactive,inactive,inactive,inactive,inactive,23.7 µM (active),,30.9 µM (active),inactive,,inactive,,,,,,,
O=C(O)c1cc(C(=O)O)c(C(=O)O)cc1C(=O)O,inactive,,,inactive,,inactive,inactive,inactive,inactive,inactive,inactive,inactive,,,,,,
CC(Cc1ccccc1)(NC(=O)CN)c1ccccc1 (stereo unspecified),inactive,inactive,inactive,inactive,inactive,,,,inactive,,,,,,,,,
O=C(O)c1ccccc1-n1cc(C(=O)O)c(=O)c2cc(Nc3c(F)cc(F)cc3Cl)c(Cl)cc21,inactive,,,inactive,inactive,inactive,inactive,,inactive,inactive,inactive,inactive,,,,,,
CCCCOC(=O)CC#N,inactive,inactive,inactive,inactive,inactive,inactive,7.44 µM (active),7.44 µM (active),inactive,inactive,5.27 µM (active),7.44 µM (active),,,,,,
CCCCCCCCCCCCSC#N,inactive,inactive,inactive,inactive,,inactive,,,inactive,,inactive,7.96 µM (active),,,,,,
CCOC(OCC)OCC,inactive,inactive,inactive,,inactive,inactive,inactive,inactive,,inactive,inactive,,,,,,,
N#C[C@@H]1CC(F)(F)CN1C(=O)CNC1CC2CCC(C1)N2c1ncccn1 (stereo partly specified),inactive,inactive,,inactive,inactive,inactive,71 µM (active),35.6 µM (active),inactive,,12.6 µM (active),inactive,,,,,,
O=C1C=CCCC1,inactive,,inactive,inactive,inactive,inactive,inactive,inactive,inactive,inactive,inactive,inactive,,,,,,
CCOc1ccc(NC(C)=O)cc1N,inactive,inactive,inactive,inactive,inactive,31.1 µM (active),36.1 µM (active),,inactive,,,16.1 µM (active),,,,,,
CCCN(C1CCN(C(=O)C2CCNCC2)CC1)[C@@H]1CCc2ccc(OC)cc2C1,,inactive,inactive,inactive,,inactive,inactive,inactive,,,10 µM (active),inactive,,,,,,
Nc1cccc2c(=O)[nH][nH]c(=O)c12,inactive,,inactive,inactive,inactive,inactive,inactive,inactive,,inactive,5.05 µM (active),,,,,,,
CC(=O)c1cccnc1,inactive,,inactive,inactive,inactive,inactive,inactive,inactive,inactive,inactive,inactive,inactive,,,,,,
CC(C)CCCCCCCOC(=O)c1ccc(C(=O)OCCCCCCCC(C)C)c(C(=O)OCCCCCCCC(C)C)c1,,inactive,,inactive,inactive,19 µM (active),inactive,,inactive,,inactive,,,,,,,

# Reference: PubChem BioAssay (Tox21)
